Source: PubChem BioAssay
Shown are actives, neighbours in structure and some others; about 2.4% of the full set was active somewhere.
CHT PAM = CHT positive allosteric modulators, primary screen, cell-based, membrane potential dye, choline EC20 | High affinity choline transporter 1 (Homo sapiens), Q9GZV3 | CHT-expressing cells; active compounds read high; LV-AA mutant CHT in HEK293 cells | B-score at 10 µM | actives 0.49% (n = 310,000) | AID 488977, 2010;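 active = initial fluorescence not abnormally high and integrated response B-score, plate-corrected, over 3 SD above library mean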
Target sequence (Q9GZV3 whole entry, looked up): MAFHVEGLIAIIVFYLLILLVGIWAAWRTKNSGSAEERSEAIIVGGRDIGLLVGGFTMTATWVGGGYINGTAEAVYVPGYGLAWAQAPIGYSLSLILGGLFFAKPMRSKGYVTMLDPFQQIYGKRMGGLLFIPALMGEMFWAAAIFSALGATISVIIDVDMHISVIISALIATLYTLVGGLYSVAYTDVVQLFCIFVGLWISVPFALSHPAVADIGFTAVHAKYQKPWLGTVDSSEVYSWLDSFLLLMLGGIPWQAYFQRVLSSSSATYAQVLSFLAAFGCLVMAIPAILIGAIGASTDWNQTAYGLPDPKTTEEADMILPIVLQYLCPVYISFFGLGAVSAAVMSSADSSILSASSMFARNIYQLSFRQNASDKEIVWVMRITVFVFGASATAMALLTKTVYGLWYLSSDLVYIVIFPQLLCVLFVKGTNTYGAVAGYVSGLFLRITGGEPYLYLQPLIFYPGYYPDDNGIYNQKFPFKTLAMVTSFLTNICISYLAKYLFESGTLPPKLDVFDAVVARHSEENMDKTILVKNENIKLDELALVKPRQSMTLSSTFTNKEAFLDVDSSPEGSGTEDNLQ
CHT block = inhibitors of human choline transporter CHT; CHT-expressing cells, membrane potential dye, choline response; active compounds read low; AID 488975, 2010; actives 0.86% (n = 310,000); B-score at 10 µM;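 active = B-score over 3 SD under the library average, and starting fluorescence ratio not unusually high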;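 also: choline stimulus applied at its EC90 after an EC20 pre-addition; B-score computed on integrated fluorescence ratio after choline addition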
TMEM16A inh = TMEM16A chloride channel inhibitors, primary screen, cell-based, HTS; Anoctamin-1 (Mus musculus), Q8BHY3; normalized B-score (activity score, 25-100; higher = stronger inhibition) at 10 µM; actives 1.2% (n = 310,000); HEK293 TMEM16A/YFP iodide influx fluorescence, ionomycin; AID 588511, 2011;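 active = ratio plate-corrected score three or more library SD toward inhibition, starting fluorescence score within five deviations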;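 also: score derived from kinetic fluorescence span divided by baseline fluorescence per well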
ANO1 activ = TMEM16A chloride channel activators or potentiators, primary screen, cell-based, HTS. Anoctamin-1 (Mus musculus), Q8BHY3. HEK293 TMEM16A/YFP-H148Q/I152L, iodide quench fluorescence; active compounds read low. B-score at 10 µM. actives 0.3% (n = 340,000). AID 623877, 2012;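 active = fluorescence-ratio B-score plate-corrected deviation score at least 3 library SD below zero, with starting fluorescence score within 5 deviations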;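 also: channel opened by trigger with iodide after compound preincubation; score built on the fluorescence ratio of max minus min over baseline; more negative score means more quench and so TMEM16A activation or potentiation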
Numbers stand for hits.

For N#Cc1nc(-c2ccccc2Cl)oc1NCc1ccco1 the results were CHT PAM inactive, CHT block inactive, TMEM16A inh inactive and ANO1 activ -4.7.
`CCS(=O)(=O)C1=NN2C(=N)/C(=C\c3ccc(OS(=O)(=O)c4ccccc4)c(OC)c3)C(=O)N=C2S1` gave CHT PAM inactive, CHT block -5.35 and TMEM16A inh inactive.
For COc1ccc(-c2nnc3ccc(SCC(=O)NCc4ccco4)nn23)cc1 the results were CHT PAM inactive, CHT block inactive, TMEM16A inh inactive and ANO1 activ inactive.
`COc1ccc(N2C(=O)C3CCCN3C2c2ccc(C)o2)cc1Cl` (stereo not given) gave CHT PAM inactive, CHT block inactive, TMEM16A inh 25 and ANO1 activ inactive.
C=CCc1cccc2cc(C(=O)OCC(=O)c3ccccc3)c(=O)oc12 was read as CHT PAM inactive, CHT block inactive, TMEM16A inh inactive and ANO1 activ inactive.
`COc1ccc(C(=O)N2CCN(c3ccc(C(C)=O)cc3)CC2)cc1S(=O)(=O)N1CCCC1` gave ANO1 activ inactive.
`COc1cc(OC)c(NS(=O)(=O)c2cccc(C(=O)OCC(=O)NCC3CCCO3)c2)cc1Cl` (stereo not given) gave CHT PAM inactive, CHT block inactive, TMEM16A inh inactive and ANO1 activ -7.8.
`CCC(Oc1ccc(C)cc1)C(=O)Nc1ccc(S(=O)(=O)Nc2cc(C)on2)cc1` (stereo not given) gave CHT PAM inactive, CHT block inactive, TMEM16A inh inactive and ANO1 activ inactive.
`CCC1(CC)Cc2ccccc2C(N)=C1C#N` gave CHT PAM inactive, CHT block inactive, TMEM16A inh inactive and ANO1 activ -53.1.
For CCC(CC)C(=O)Nc1ccc(C)c(O)c1 the results were CHT PAM inactive, CHT block inactive, TMEM16A inh inactive and ANO1 activ -9.6.
Cc1cc(-n2cc(Br)c(=O)[nH]c2=O)nc(-c2ccccc2)n1 was read as CHT PAM inactive, CHT block inactive, TMEM16A inh inactive and ANO1 activ inactive.
For Cc1ccc(C2c3c(C)nn(-c4ccc([N+](=O)[O-])cc4)c3N=C3C(=O)Nc4ccccc4N32)cc1 (stereo not given) the results were CHT PAM inactive, CHT block -6.25 and TMEM16A inh inactive.
CCOc1ccc(-n2c(N)c(-c3nc4ccccc4n3C)c3nc4ccccc4nc32)cc1 was read as CHT PAM inactive, CHT block inactive, TMEM16A inh inactive and ANO1 activ inactive.
CCc1ccc(CC2S/C(=C(\C#N)C(C)=O)NC2=O)cc1 (stereo not given) was read as CHT PAM inactive, CHT block inactive, TMEM16A inh 100 and ANO1 activ inactive.
For Cc1ccc(S(=O)(=O)N2[C@@H](c3cccc(Cl)c3)C(C(=O)O)=CC[C@H]2c2ccc(Cl)cc2)cc1 the results were CHT PAM inactive, CHT block inactive, TMEM16A inh 100 and ANO1 activ inactive.
For CN(C(=O)C1CCN(S(=O)(=O)c2ccccc2[N+](=O)[O-])CC1)C1CCCCC1 the results were ANO1 activ inactive.
Cc1ccc(Nc2nnc(SC(C)C(=O)Nc3c(C)n(C)n(-c4ccccc4)c3=O)s2)cc1 (stereo not given) was read as CHT PAM inactive, CHT block inactive, TMEM16A inh inactive and ANO1 activ inactive.
Screening CCOC(=O)c1c(CN2CCCCC2)n(C)c2cc(Br)c(O)c(CN(C)C)c12 returned CHT PAM 11, CHT block inactive, TMEM16A inh inactive and ANO1 activ inactive.
`COc1ccc(O)c(C(=O)c2cc(C#N)c(=O)n(-c3ccc(Cl)cc3)c2)c1` gave CHT PAM inactive, CHT block inactive, TMEM16A inh inactive and ANO1 activ -4.6.
COc1cccc(CNC(=O)Cc2ccc(-n3c(=O)[nH]c4ccccc4c3=O)cc2)c1 was read as CHT PAM inactive, CHT block inactive, TMEM16A inh inactive and ANO1 activ inactive.
`Cc1oc2ccc(OS(C)(=O)=O)cc2c1C(=O)OC(C)C` gave CHT PAM inactive, CHT block inactive, TMEM16A inh inactive and ANO1 activ inactive.
CCN(CC)c1ccc(/C=N/NC(=O)Cc2cccs2)c(O)c1 was read as CHT PAM inactive, CHT block inactive, TMEM16A inh inactive and ANO1 activ inactive.
O=c1cc(-c2ccccc2Cl)oc2c([N+](=O)[O-])c(O)cc(O)c12 was read as CHT PAM inactive, CHT block -12.8, TMEM16A inh inactive and ANO1 activ inactive.
